# PMC7862700, “An all-to-all approach to the identification of sequence-specific readers for epigenetic DNA modifications on cytosine”
# Tests used:
# Assay in all cases: DAPPL (digital affinity profiling via proximity ligation, sequencing); 10 mM Tris-HCl pH 7.5, 50 mM NaCl, 1 mM DTT, 4% glycerol, room temperature, 30 min; GST-TFs on glutathione beads, 16-mer random dsDNA library, 0.1% formaldehyde crosslink after washing; high values mean tight binding
# FLI1 = target: T1, FLI1 (Homo sapiens, UniProt Q01543 1-452); conditions: protein: recombinant; tags: N-terminal GST; dsDNA, one strand shown
# T1 sequence: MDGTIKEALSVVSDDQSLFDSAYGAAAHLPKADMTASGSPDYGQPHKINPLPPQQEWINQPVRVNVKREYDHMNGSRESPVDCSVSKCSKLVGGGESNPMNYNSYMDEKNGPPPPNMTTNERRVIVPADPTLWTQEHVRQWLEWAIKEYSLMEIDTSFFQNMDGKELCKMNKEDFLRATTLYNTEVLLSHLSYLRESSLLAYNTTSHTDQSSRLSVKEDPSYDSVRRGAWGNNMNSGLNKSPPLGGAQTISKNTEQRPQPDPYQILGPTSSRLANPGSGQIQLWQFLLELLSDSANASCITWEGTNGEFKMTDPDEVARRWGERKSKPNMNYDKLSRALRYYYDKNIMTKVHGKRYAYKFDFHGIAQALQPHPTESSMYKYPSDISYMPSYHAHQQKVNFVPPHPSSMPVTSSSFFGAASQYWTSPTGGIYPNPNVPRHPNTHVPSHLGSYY
# Method in brief: (§1)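 Yeast served to express human transcription factors as GST fusions, which were then captured on glutathione beads and labelled with DNA barcodes. Pooled with a tag-only sample, they were incubated with 200 nmole of a 16-mer random double-stranded DNA library for 30 min at room temperature in Tris/NaCl/DTT/glycerol buffer, washed, crosslinked with 0.1% formaldehyde, ligated by proximity, amplified by PCR and sequenced. Dividing each hexamer's read frequency for a factor by its frequency for the tag-only sample gives the binding signal.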
# ELK1 = target: T2, ELK1 (Homo sapiens, UniProt P19419 1-428); conditions: protein: recombinant; tags: N-terminal GST; dsDNA, one strand shown
# T2 sequence: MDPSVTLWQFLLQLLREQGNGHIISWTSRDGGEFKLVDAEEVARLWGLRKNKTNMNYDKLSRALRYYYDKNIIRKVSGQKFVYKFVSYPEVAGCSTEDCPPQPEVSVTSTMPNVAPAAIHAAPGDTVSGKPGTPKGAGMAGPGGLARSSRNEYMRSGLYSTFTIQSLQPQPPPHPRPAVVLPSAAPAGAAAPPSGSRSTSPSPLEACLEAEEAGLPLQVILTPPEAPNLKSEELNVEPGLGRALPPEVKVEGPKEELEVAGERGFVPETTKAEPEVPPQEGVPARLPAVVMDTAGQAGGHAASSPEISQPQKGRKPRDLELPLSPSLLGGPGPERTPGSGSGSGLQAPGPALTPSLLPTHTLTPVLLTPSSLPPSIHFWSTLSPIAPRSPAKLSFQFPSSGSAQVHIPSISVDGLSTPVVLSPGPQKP
# Method in brief: as §1
# GABPA = target: T3, GABPA (Homo sapiens, UniProt Q06546 1-454); conditions: protein: recombinant; tags: N-terminal GST; dsDNA, one strand shown
# T3 sequence: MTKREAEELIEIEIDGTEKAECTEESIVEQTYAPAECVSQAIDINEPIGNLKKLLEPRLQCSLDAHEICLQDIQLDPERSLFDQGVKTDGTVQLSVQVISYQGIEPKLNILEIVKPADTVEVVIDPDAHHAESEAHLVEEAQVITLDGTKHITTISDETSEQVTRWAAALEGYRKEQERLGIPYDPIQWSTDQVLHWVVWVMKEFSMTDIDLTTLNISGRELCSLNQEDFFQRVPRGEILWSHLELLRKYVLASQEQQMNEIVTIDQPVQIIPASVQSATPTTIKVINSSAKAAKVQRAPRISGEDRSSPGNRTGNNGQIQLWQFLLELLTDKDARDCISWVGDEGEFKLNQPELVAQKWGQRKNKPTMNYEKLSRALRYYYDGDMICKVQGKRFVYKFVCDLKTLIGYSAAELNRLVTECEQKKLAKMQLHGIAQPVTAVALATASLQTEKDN
# Method in brief: as §1
# ERG = target: T4, ERG (Homo sapiens, UniProt P11308 1-479); conditions: protein: recombinant; tags: N-terminal GST; dsDNA, one strand shown
# T4 sequence: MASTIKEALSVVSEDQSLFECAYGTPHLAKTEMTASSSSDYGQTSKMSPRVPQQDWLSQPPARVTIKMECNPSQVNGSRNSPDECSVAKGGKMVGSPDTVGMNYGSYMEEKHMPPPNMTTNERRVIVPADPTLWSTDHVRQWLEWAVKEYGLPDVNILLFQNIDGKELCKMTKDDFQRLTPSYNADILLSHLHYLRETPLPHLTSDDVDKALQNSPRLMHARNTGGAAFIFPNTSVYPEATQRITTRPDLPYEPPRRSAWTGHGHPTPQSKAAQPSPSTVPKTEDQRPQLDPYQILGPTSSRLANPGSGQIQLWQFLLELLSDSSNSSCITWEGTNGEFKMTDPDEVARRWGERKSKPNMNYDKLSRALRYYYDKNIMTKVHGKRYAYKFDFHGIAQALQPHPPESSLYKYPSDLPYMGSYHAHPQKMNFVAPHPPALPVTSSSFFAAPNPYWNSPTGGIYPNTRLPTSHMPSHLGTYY
# Method in brief: as §1
# ELF1 = ELF1 (Homo sapiens, UniProt P32519 1-619); conditions: protein: recombinant; tags: N-terminal GST; dsDNA, one strand shown
# Method in brief: as §1
# EHF = target: T5, EHF (Homo sapiens, UniProt Q9NZC4 1-300); conditions: protein: recombinant; tags: N-terminal GST; dsDNA, one strand shown
# T5 sequence: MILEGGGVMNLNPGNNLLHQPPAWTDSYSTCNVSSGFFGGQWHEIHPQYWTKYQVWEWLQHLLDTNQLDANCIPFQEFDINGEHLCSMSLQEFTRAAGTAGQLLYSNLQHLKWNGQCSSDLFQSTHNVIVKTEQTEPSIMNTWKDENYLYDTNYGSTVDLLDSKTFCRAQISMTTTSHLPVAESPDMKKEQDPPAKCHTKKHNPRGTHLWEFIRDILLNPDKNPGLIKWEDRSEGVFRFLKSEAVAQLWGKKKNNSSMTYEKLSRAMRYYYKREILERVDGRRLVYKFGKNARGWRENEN
# Method in brief: as §1
# SPI1 = SPI1 (Homo sapiens, UniProt P17947 1-270); conditions: protein: recombinant; tags: N-terminal GST; dsDNA, one strand shown
# Method in brief: as §1
# SPIB = SPIB (Homo sapiens, UniProt Q01892 1-262); conditions: protein: recombinant; tags: N-terminal GST; dsDNA, one strand shown
# Method in brief: as §1
# ELK3 = target: T6, ELK3 (Homo sapiens, UniProt P41970 1-407); conditions: protein: recombinant; tags: N-terminal GST; dsDNA, one strand shown
# T6 sequence: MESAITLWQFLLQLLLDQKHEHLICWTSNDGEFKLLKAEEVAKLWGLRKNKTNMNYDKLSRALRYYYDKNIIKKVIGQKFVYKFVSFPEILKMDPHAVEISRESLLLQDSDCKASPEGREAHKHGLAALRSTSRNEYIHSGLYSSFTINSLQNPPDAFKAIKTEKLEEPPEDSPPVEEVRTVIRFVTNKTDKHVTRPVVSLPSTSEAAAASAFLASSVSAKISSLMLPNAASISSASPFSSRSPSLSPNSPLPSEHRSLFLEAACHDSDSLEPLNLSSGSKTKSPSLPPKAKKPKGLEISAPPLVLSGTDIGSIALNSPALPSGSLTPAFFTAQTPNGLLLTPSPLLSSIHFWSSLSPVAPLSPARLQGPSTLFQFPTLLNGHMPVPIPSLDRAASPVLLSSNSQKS
# Method in brief: as §1
# FEV = target: T7, FEV (Homo sapiens, UniProt Q99581 1-238); conditions: protein: recombinant; tags: N-terminal GST; dsDNA, one strand shown
# T7 sequence: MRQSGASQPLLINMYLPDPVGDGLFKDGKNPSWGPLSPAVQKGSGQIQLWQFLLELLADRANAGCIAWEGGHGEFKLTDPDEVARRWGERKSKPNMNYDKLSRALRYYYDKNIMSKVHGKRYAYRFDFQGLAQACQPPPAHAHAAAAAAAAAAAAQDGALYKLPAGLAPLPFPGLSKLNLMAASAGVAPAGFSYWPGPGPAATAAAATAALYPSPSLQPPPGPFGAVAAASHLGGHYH
# Method in brief: as §1
# ETV5 = ETV5 (Homo sapiens, UniProt P41161 1-510); conditions: protein: recombinant; tags: N-terminal GST; dsDNA, one strand shown
# Method in brief: as §1
# HSF1 = HSF1 (Homo sapiens, UniProt Q00613 1-529); conditions: protein: recombinant; tags: N-terminal GST; chain copies: 3; dsDNA, one strand shown
# Method in brief: as §1
# SPIC = target: T8, SPIC (Homo sapiens, UniProt Q8N5J4 1-248); conditions: protein: recombinant; tags: N-terminal GST; dsDNA, one strand shown
# T8 sequence: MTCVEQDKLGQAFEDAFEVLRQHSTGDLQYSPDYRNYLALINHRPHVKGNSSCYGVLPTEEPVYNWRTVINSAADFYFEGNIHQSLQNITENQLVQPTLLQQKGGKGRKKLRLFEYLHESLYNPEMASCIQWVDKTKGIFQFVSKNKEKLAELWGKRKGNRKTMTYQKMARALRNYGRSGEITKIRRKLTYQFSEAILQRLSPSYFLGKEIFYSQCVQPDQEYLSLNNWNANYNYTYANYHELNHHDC
# Method in brief: as §1
# ELF4 = ELF4 (Homo sapiens, UniProt Q99607 1-663); conditions: protein: recombinant; tags: N-terminal GST; dsDNA, one strand shown
# Method in brief: as §1
# ELK4 = target: T9, ELK4 (Homo sapiens, UniProt P28324-2 1-405); conditions: protein: recombinant; tags: N-terminal GST; dsDNA, one strand shown
# T9 sequence: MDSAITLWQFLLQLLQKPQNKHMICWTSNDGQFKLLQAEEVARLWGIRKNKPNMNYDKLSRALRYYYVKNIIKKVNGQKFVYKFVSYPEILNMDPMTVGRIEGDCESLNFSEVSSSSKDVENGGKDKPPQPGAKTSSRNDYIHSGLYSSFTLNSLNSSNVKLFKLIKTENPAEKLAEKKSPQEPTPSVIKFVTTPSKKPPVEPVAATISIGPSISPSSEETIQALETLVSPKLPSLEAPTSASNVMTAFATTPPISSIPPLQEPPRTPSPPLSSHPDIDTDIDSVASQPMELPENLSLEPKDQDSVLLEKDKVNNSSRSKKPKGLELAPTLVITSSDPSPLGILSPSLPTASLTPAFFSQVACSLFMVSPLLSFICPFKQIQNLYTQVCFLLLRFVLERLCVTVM
# Method in brief: as §1
# ETV2 = target: T10, ETV2 (Homo sapiens, UniProt O00321 1-342); conditions: protein: recombinant; tags: N-terminal GST; dsDNA, one strand shown
# T10 sequence: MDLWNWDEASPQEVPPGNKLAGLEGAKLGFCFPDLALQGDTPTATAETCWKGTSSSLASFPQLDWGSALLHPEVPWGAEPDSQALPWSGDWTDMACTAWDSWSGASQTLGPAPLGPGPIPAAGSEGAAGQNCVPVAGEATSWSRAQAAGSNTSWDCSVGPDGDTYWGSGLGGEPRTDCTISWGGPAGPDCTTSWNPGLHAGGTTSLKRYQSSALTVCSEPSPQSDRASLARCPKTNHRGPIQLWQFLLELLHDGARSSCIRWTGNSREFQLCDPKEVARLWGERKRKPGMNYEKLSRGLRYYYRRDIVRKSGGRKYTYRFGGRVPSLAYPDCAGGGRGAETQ
# Method in brief: as §1
# ELF3 = target: T11, ELF3 (Homo sapiens, UniProt P78545 1-371); conditions: protein: recombinant; tags: N-terminal GST; dsDNA, one strand shown
# T11 sequence: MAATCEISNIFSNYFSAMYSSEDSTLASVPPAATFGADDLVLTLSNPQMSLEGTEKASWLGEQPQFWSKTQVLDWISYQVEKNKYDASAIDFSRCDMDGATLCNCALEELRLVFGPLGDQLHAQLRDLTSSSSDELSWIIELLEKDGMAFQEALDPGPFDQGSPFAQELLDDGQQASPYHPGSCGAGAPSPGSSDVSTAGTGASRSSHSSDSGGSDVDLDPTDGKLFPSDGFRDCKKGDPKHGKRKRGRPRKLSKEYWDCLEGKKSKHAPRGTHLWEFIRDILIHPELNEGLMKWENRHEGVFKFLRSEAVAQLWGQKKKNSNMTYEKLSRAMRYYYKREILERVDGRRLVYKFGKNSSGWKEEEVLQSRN
# Method in brief: as §1
# CRX = CRX (Homo sapiens, UniProt O43186 1-299); conditions: protein: recombinant; tags: N-terminal GST; dsDNA, one strand shown
# Method in brief: as §1
# ETV1 = ETV1 (Homo sapiens, UniProt P50549 1-477); conditions: protein: recombinant; tags: N-terminal GST; dsDNA, one strand shown
# Method in brief: as §1
# Sequence of ELF4 (Q99607 whole entry): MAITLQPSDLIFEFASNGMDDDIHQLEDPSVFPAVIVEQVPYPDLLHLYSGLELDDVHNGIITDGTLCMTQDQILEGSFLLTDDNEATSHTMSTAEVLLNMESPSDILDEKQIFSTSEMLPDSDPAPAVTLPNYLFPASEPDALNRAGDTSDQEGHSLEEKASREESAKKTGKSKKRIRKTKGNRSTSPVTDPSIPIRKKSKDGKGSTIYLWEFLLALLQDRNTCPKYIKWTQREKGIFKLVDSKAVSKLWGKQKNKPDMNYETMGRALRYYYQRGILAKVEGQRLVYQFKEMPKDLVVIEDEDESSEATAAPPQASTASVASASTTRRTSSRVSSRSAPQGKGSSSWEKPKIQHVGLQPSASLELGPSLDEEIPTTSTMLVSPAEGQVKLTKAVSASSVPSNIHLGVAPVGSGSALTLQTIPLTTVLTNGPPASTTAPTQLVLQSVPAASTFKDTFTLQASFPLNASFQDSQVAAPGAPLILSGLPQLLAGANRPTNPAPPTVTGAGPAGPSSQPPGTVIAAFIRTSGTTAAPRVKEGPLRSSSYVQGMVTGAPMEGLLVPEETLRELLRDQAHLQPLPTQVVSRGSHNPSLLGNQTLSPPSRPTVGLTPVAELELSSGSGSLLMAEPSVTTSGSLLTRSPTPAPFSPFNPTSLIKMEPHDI
# Sequence of HSF1 (Q00613 whole entry): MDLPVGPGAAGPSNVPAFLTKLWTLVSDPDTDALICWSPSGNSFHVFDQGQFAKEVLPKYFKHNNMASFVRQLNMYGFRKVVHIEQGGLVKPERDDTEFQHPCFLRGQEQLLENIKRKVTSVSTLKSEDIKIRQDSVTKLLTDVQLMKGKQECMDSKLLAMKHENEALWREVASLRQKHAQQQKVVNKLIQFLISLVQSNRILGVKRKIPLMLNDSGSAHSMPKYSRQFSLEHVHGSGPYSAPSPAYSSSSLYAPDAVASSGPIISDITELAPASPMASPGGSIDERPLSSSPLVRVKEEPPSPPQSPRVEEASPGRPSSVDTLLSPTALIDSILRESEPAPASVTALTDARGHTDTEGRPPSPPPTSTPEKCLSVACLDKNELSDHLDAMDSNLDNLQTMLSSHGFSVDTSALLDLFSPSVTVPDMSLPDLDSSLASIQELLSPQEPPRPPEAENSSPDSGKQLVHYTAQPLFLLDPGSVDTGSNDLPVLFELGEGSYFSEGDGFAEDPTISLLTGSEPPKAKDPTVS
# Sequence of ETV1 (P50549 whole entry): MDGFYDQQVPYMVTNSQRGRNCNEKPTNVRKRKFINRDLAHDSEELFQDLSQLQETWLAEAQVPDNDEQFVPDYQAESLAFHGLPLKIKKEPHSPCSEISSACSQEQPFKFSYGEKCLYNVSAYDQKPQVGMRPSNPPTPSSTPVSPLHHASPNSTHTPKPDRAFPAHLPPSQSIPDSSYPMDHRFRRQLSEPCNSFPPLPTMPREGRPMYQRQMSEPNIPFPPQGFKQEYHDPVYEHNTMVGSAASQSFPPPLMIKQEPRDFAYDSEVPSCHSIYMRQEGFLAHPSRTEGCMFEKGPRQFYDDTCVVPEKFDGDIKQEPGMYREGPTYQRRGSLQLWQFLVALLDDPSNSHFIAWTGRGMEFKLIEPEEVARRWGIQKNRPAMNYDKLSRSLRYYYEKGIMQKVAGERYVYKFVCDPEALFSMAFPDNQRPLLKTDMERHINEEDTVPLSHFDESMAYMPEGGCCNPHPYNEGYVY
# Sequence of ELF1 (P32519 whole entry): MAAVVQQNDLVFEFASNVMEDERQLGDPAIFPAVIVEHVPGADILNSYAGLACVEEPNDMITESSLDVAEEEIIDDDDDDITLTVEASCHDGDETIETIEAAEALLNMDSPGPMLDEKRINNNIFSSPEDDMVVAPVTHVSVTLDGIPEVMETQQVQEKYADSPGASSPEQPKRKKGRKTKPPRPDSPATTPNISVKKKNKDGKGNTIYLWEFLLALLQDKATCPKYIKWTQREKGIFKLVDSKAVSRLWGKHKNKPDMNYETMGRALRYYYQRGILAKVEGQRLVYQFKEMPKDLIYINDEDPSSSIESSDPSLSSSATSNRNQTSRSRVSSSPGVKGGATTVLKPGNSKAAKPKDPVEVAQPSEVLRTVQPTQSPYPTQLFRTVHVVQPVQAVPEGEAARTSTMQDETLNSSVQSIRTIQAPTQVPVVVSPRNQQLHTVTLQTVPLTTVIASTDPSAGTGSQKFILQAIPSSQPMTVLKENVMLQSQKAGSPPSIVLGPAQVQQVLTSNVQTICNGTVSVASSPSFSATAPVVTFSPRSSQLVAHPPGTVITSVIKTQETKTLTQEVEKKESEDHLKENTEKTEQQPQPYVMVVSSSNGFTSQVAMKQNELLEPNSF
# Sequence of ETV5 (P41161 whole entry): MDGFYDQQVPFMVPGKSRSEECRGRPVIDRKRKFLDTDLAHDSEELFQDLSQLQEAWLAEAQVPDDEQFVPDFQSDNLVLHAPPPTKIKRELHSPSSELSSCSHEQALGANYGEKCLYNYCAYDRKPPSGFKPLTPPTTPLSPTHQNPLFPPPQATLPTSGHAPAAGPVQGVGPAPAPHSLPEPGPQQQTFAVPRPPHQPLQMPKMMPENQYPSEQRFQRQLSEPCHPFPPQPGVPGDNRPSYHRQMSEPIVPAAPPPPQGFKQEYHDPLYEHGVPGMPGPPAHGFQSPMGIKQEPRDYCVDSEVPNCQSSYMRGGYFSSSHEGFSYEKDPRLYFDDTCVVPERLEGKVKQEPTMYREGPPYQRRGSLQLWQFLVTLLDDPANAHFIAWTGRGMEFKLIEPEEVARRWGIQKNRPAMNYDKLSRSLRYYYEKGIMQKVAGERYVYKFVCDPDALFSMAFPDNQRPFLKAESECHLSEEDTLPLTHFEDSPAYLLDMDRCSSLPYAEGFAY
# Sequence of CRX (O43186 whole entry): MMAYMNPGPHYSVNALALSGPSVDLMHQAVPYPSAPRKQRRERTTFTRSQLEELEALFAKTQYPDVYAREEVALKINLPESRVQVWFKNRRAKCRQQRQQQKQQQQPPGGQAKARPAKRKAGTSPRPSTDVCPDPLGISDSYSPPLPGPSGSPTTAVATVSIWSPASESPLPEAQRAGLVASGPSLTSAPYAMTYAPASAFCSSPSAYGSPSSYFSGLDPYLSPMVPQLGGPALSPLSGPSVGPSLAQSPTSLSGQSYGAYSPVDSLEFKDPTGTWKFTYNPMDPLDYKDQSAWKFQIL
# Sequence of SPIB (Q01892 whole entry): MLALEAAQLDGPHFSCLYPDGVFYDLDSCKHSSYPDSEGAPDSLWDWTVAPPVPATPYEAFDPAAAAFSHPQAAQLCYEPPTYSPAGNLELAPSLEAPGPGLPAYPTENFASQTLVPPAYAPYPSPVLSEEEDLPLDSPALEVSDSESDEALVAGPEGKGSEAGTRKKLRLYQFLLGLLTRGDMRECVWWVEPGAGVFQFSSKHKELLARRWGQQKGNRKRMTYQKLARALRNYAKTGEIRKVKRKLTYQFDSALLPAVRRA
sequence,measurement,setting,value
CTTGTA,binding signal,FLI1,"1.5 fold enrichment (6-mer frequency, TF over GST control)"
same,binding signal,ELK1,"1.36 fold enrichment (6-mer frequency, TF over GST control)"
same,binding signal,GABPA,"1.37 fold enrichment (6-mer frequency, TF over GST control)"
same,binding signal,ERG,"1.33 fold enrichment (6-mer frequency, TF over GST control)"
same,binding signal,ELF1,"1.41 fold enrichment (6-mer frequency, TF over GST control)"
same,binding signal,EHF,"1.42 fold enrichment (6-mer frequency, TF over GST control)"
same,binding signal,SPI1,"1.39 fold enrichment (6-mer frequency, TF over GST control)"
same,binding signal,SPIB,"1.44 fold enrichment (6-mer frequency, TF over GST control)"
same,binding signal,ELK3,"1.25 fold enrichment (6-mer frequency, TF over GST control)"
same,binding signal,FEV,"1.32 fold enrichment (6-mer frequency, TF over GST control)"
same,binding signal,ETV5,"1.33 fold enrichment (6-mer frequency, TF over GST control)"
same,binding signal,HSF1,"1.34 fold enrichment (6-mer frequency, TF over GST control)"
same,binding signal,SPIC,"1.22 fold enrichment (6-mer frequency, TF over GST control)"
same,binding signal,ELF4,"1.37 fold enrichment (6-mer frequency, TF over GST control)"
same,binding signal,ELK4,"1.64 fold enrichment (6-mer frequency, TF over GST control)"
same,binding signal,ETV2,"1.41 fold enrichment (6-mer frequency, TF over GST control)"
same,binding signal,ELF3,"1.27 fold enrichment (6-mer frequency, TF over GST control)"
same,binding signal,CRX,"1.27 fold enrichment (6-mer frequency, TF over GST control)"
same,binding signal,ETV1,"1.41 fold enrichment (6-mer frequency, TF over GST control)"
